Assay [1] deals with Cytochrome P450 3A4 (Homo sapiens) (UniProt P08684). In words: qHTS Assay for Inhibitors and Substrates of Cytochrome P450 3A4 (AID 884; active means well fitted curve in the direction sought with a large enough effect; an effect the other way counts as inactive or inconclusive; further: potency means the concentration at half of the fitted maximal effect; nearly all actives have a fitted effect of over 50% in size). The essentials: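 20 nM human CYP3A4 with 25 uM Luciferin-PPXE (at KM) in 200 mM KPO4, preincubated 10 min with compound; NADPH regeneration started a 60 min RT reaction. Luciferin detected by luminescence, normalized to 57 uM ketoconazole as full inhibition.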
Cytochrome P450 3A4 (Homo sapiens), sequence (P08684 whole entry, looked up): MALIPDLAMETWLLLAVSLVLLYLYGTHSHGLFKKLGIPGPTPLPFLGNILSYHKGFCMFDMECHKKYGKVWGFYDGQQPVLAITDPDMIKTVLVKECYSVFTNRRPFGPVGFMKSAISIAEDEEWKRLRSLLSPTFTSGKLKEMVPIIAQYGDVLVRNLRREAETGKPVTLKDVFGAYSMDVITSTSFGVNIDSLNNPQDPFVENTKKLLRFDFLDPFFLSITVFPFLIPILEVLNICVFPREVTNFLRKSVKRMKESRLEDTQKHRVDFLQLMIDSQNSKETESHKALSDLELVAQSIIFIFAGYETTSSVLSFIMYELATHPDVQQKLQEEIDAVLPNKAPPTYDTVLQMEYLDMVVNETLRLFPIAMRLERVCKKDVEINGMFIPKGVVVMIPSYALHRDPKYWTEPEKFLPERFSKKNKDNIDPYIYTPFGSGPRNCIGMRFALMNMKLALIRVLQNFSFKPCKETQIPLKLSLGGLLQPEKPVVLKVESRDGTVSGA
A general note: Quantitative high-throughput screening tests each substance at several concentrations.

The target is the same in assay [2]. Put plainly: qHTS Assay for Activators of Cytochrome P450 3A4 (AID 885; active means well fitted curve in the direction sought with a large enough effect; an effect the other way counts as inactive or inconclusive; further: nearly all actives have a fitted effect of over 65% in size). The essentials:
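20nM CYP3A4 + 25uM Luciferin-PPXE (=KM), 200mM KPO4; cpd 10 min RT; NADPH regen, 60 min RT; stop w/ detection buffer, 20 min; luminescence. Normalized to 57 uM ketoconazole.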

Assay [3] in a line: MultiTox-Fluor Cytotoxicity Assay - LYMP1-002 - Dead Cells (AID 960; active means well fitted curve in the direction sought with a large enough effect; an effect the other way counts as inactive or inconclusive; further: potency means the concentration at half of the fitted maximal effect; nearly all actives have a fitted effect of over 60% in size). A digest of the protocol: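 Human lymphoblastoid LYMP1-002 cells, 2500/well, treated 16 h at 37 C; dead-cell protease cleavage of bis-AAF-R110 read by fluorescence (485/520); normalized to DMSO and 15 uM tetraoctylammonium bromide; AC50 from Hill fit.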
Assay [4] has as its target Glucocorticoid receptor (Homo sapiens) (UniProt P04150). In words: qHTS assay for small molecule agonists of glucocorticoid receptor signaling (AID 588532; active means well fitted curve in the direction sought with a large enough effect in the signal ratio, with a control signal flat; the % refers to the signal ratio;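 further: 100% = dexamethasone at 0.1 µM and 0% = DMSO only wells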). To be noted: HeLa MMTV-bla, beta-lactamase ratio, agonist, 18 h; stronger effect = higher value; percent of dexamethasone control, DMSO zero. A digest of the protocol:
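Using MMTV-bla HeLa cells in medium with 1% stripped FBS and 25 mM HEPES, compounds were titrated and incubated overnight-length (18 h). Beta-lactamase cleavage of CCF4 was quantified by dual-emission fluorescence.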

Assay [5] has as its target Peroxisome proliferator-activated receptor delta (Homo sapiens) (UniProt Q03181). In words: qHTS assay for small molecule agonists of peroxisome proliferator-activated receptor delta signaling (AID 588534).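 Further: 0% = DMSO basal wells and 100% = positive control agonist at 10 µM.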 The essentials:
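Cells carrying a PPAR-delta beta-lactamase reporter were treated with compounds for 18 h at 37 °C in agonist mode. CCF4 fluorescence was read after 2 h; EC50 and efficacy from Hill fits.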

Assay [6] has as its target Peroxisome proliferator-activated receptor gamma (Homo sapiens) (UniProt P37231). Put plainly: qHTS assay for small molecule antagonists of peroxisome proliferator-activated receptor gamma signaling (AID 588537; active means well fitted inhibition curve with a large enough effect in the signal ratio, with a control signal flat, not every such curve was filed as active; the % refers to the signal ratio; further: potency means the concentration at half of the fitted maximal effect). A digest of the protocol:
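Antagonist mode, beta-lactamase reporter in HEK293; charcoal/dextran FBS 1%; 3000 cells/well, 37 C 6-6.5 h; cpd titration + rosiglitazone 50 nM final, 16 h 37 C; CCF4, 2 h RT; 460/530 nm; Hill fit → IC50, efficacy.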

In assay [7] the target is Vitamin D3 receptor (Homo sapiens) (UniProt P11473). In words: qHTS assay for small molecule agonists of vitamin D receptor signaling (AID 588543).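 Further: 0% = DMSO basal and 100% = reference agonist control.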 A digest of the protocol: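 Measured: β-lactamase reporter activity (CCF4, 405 nm excitation, 460/530 nm emission) in HEK293T VDR-UAS-bla cells after 16 h compound exposure at 37 °C. Normalization against 50 nM 1α,25-dihydroxyvitamin D3 and DMSO; Hill-fit EC50.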
Vitamin D3 receptor (Homo sapiens), sequence (P11473 whole entry, looked up): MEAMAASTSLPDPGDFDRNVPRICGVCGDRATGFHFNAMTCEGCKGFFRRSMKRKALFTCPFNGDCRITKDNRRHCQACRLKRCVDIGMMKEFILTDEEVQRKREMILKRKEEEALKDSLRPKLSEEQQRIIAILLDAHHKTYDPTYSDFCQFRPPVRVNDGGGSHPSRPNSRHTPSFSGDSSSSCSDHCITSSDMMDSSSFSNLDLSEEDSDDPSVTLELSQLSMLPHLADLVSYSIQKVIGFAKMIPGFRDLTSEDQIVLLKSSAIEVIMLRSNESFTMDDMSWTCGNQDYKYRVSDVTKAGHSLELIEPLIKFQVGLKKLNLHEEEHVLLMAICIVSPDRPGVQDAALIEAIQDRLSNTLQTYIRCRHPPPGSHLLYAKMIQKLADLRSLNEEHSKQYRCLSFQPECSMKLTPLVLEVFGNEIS

Assay [8] deals with Voltage-gated inwardly rectifying potassium channel KCNH2 (Homo sapiens) (UniProt Q12809). Put plainly: qHTS Assay for Small Molecule Inhibitors of the Human hERG Channel Activity (AID 588834; active means well fitted curve in the direction sought with a large enough effect; an effect the other way counts as inactive or inconclusive;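 further: potency means the concentration at half of the fitted maximal effect; lower thallium flux fluorescence means stronger hERG block; nearly all actives have a fitted effect of over 50% in size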). A digest of the protocol: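 Blockade is seen as reduced FluxOR thallium-flux fluorescence in U2OS cells expressing hERG from a BacMam construct, in Opti-MEM with 2% FCS. Concentration-response data fitted to the Hill equation for AC50.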
Voltage-gated inwardly rectifying potassium channel KCNH2 (Homo sapiens), sequence (Q12809 whole entry, looked up): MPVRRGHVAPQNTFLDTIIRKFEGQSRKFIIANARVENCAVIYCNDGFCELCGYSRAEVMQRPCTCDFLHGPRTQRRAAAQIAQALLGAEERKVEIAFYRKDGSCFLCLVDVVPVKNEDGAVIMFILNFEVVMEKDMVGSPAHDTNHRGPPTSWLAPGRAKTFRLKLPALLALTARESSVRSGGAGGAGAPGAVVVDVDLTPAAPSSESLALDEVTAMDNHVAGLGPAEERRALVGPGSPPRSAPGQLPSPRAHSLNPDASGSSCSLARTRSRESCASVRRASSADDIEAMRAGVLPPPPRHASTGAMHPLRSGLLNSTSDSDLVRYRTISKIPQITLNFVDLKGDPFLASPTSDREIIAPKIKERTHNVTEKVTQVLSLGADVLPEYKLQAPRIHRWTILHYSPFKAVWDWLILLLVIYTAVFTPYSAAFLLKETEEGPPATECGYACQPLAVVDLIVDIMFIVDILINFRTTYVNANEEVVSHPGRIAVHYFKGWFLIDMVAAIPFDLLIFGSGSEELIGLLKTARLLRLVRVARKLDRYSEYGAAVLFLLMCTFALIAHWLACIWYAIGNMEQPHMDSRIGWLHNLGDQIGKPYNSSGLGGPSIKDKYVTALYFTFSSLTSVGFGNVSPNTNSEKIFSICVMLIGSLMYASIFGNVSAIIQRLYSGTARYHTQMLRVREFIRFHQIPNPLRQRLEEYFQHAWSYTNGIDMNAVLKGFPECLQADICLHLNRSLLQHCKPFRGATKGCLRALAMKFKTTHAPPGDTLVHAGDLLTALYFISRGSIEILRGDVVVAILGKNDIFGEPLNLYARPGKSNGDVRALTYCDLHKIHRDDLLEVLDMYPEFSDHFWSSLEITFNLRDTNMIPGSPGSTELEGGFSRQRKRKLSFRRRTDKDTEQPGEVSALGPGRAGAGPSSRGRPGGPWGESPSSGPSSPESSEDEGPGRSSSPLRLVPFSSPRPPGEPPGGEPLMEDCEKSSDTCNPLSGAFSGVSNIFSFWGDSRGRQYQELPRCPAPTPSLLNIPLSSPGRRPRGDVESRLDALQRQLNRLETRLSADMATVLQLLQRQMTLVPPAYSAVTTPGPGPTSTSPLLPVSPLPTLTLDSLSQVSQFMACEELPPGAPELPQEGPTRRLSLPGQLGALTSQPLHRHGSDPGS

Assay [9] in a line: qHTS assay for small molecule agonists of the antioxidant response element (ARE) signaling pathway (AID 651741; active means well fitted activation curve with a large enough effect in the signal ratio; the % refers to the signal ratio; further: potency means the concentration at half of the fitted maximal effect). A digest of the protocol:
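Quantitative HTS in HepG2 cells stably expressing an ARE-beta-lactamase reporter; 16 h compound exposure at 37 C, followed by 2 h room-temperature incubation with LiveBLAzer B/G FRET substrate and fluorescence measurement.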

A short description of assay [10]: qHTS assay for small molecule activators of the nuclear factor-kappa B (NF-kB) signaling pathway (AID 651749; active means well fitted activation curve with a large enough effect in the signal ratio; the % refers to the signal ratio; further: % of control where 0% means no effect). To be noted: NF-kB-bla ME-180 cells, beta-lactamase FRET ratio, 16 h; activation: stronger effect = higher value. The essentials: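 Readout: beta-lactamase reporter driven by an NF-kB response element, detected fluorescently as loss of FRET. Cells were the ME-180 line, treated 16 hr at 37C with pin-transferred compound.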

The nature of assay [11]: qHTS assay for environmental chemicals that activate the Aryl hydrocarbon Receptor (AhR) signaling pathway (AID 651777; active means well fitted curve in the direction sought with a large enough effect; an effect the other way counts as inactive or inconclusive; further: % of control where 0% means no effect; nearly all actives have a fitted effect of over 15% in size). The note with it: 1A2-DRE human hepatoma cells, luciferase, 24 h; activation: stronger effect = higher value. The essentials:
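Quantitative HTS in stably transfected human liver-derived cells whose luciferase gene sits downstream of the CYP1A2 promoter and dioxin response element. After 24 hr exposure at 37 C, One-Glo luminescence was measured.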

In assay [12] the target is Peroxisome proliferator-activated receptor alpha (Homo sapiens) (UniProt Q07869). In words: qHTS assay for small molecule agonists of the peroxisome proliferator-activated receptor alpha (PPARalpha) signaling pathway (AID 651778; active means well fitted curve in the direction sought with a large enough effect; an effect the other way counts as inactive or inconclusive; further: % of control where 0% means no effect). To be noted: PathHunter PPARalpha complementation, chemiluminescence, 6 h; stronger effect = higher value. A digest of the protocol:
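Chemiluminescence from complemented enzyme reported PPARalpha activation in cells after 6 hr of compound treatment at 37 C. The detection reagent was incubated for 60 min at room temperature, and compounds were scored as agonists.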

Assay [13] can be described thus: qHTS for Inhibitors of the Functional Ribonucleoprotein Complex (vRNP) of Lassa (LASV) Arenavirus: LASV Primary Screen - GLuc reporter signal (AID 1347082; calls by dose curve; tested in HEK293 reporter line; further: on the % scale 0 is the no-effect control and ±100 the full control effect; nearly all actives have a fitted effect of over 60% in size).
The nature of assay [14]: qHTS for Inhibitors of the Functional Ribonucleoprotein Complex (vRNP) of Lassa (LASV) Arenavirus: Viability assay - alamar blue signal for LASV Primary Screen (AID 1347083; calls by dose curve; tested in HEK293 reporter line; further: on the % scale 0 is the no-effect control and ±100 the full control effect; nearly all actives have a fitted effect of over 80% in size).
A short description of assay [15]: qHTS for Inhibitors of the Functional Ribonucleoprotein Complex (vRNP) of Lymphocytic Choriomeningitis Arenaviruses (LCMV): Viability assay - alamar blue signal for LCMV Primary Screen (AID 1347085; calls by dose curve; tested in HEK293 reporter line; further: on the % scale 0 is the no-effect control and ±100 the full control effect; nearly all actives have a fitted effect of over 80% in size).
For assay [16], the target named is Nucleoprotein (Lymphocytic choriomeningitis virus (strain Armstrong)) (UniProt P09992). In words: qHTS for Inhibitors of the Functional Ribonucleoprotein Complex (vRNP) of Lymphocytic Choriomeningitis Arenaviruses (LCMV): LCMV Primary Screen - GLuc reporter signal (AID 1347086). Further: on the % scale 0 is the no-effect control and ±100 the full control effect; nearly all actives have a fitted effect of over 70% in size.
Nucleoprotein (Lymphocytic choriomeningitis virus (strain Armstrong)), sequence (P09992 whole entry, looked up): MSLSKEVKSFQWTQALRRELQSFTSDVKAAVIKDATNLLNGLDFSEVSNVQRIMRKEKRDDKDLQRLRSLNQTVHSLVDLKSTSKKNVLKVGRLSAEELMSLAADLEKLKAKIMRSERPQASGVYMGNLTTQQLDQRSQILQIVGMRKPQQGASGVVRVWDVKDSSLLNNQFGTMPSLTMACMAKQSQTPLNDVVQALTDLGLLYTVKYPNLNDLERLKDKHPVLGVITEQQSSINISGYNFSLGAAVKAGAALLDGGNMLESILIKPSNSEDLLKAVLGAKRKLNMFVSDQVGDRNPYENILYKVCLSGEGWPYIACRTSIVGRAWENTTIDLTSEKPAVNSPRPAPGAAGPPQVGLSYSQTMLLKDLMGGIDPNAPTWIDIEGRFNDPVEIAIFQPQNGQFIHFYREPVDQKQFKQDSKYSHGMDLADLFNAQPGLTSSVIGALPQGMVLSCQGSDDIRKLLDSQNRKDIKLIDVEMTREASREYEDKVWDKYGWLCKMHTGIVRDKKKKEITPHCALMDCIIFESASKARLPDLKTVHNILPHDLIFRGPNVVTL
The target of assay [17] is Bile acid receptor (Homo sapiens) (UniProt Q96RI1). In words: qHTS assay for small molecule agonists of farnesoid X receptor signaling (AID 588527).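 Further: 0% = vehicle basal and 100% = reference agonist.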 The note with it: HEK293T FXR-UAS-bla, beta-lactamase ratio, 16 h; activation: stronger effect = higher value. A digest of the protocol: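 FXR-UAS-bla HEK293T, 10% dialyzed FBS; cpds up to 92 uM titration, 16 h 37 C; CCF4 dye 2 h RT; fluorescence. Normalized to chenodeoxycholic acid 100 uM (100%) and DMSO (0%); Hill fit gives EC50, efficacy.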
Bile acid receptor (Homo sapiens), sequence (Q96RI1 whole entry, looked up): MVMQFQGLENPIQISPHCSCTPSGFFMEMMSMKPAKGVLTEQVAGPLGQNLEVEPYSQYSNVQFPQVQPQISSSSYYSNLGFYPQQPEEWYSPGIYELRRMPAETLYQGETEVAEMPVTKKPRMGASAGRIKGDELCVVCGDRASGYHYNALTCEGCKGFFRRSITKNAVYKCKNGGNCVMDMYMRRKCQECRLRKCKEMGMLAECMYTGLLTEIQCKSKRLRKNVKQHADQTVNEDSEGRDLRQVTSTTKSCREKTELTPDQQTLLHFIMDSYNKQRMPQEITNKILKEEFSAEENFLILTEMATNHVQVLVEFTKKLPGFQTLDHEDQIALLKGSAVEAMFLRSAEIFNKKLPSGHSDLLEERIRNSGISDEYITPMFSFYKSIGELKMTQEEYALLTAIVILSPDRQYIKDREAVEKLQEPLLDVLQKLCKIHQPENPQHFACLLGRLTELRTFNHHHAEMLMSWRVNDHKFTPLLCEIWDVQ

Assay [18] is described as follows: qHTS profiling of the MIPE4 collection as inhibitors of Plasmodium falciparum (3D7) proliferation (AID 743344; call rule not given here;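 further: scaled between DMSO vehicle wells and 0.29 µM artemisinin as full inhibition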). The note with it: P. falciparum 3D7 in erythrocytes, SYBR Green DNA fluorescence, 72 h; at 28.5 µM (top of the series) unless noted. A digest of the protocol:
(§1)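 Erythrocytes infected with P. falciparum (0.3% parasitemia, 2.5% hematocrit) incubated with compounds 72 h at 37 C, 5% CO2. Lysis with saponin/Triton buffer containing SYBR Green I, overnight at room temperature in the dark; DNA fluorescence (485/535 nm) normalised to 0.29 uM artemisinin and DMSO.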

The nature of assay [19]: qHTS profiling of the MIPE4 collection as inhibitors of Plasmodium falciparum (DD2) proliferation (AID 743345; call rule not given here). To be noted: P. falciparum Dd2 in erythrocytes, SYBR Green DNA, 72 h; at 28.5 µM (top of the series) unless noted. A digest of the protocol: as §1
Assay [20] can be described thus: qHTS profiling of the MIPE4 collection as inhibitors of Plasmodium falciparum (DD2) proliferation (Rep 2) (AID 743346; call rule not given here). To be noted: P. falciparum Dd2 in erythrocytes, SYBR Green DNA, 72 h; at 28.5 µM (top of the series) unless noted. A digest of the protocol:
as §1

Assay [21] in a line: qHTS profiling for inhibitors of Plasmodium falciparum (3D7) proliferation (AID 743322).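 Further: infected erythrocytes exposed to compound for 72 h before lysis; 100% = DMSO vehicle wells and 0% = 0.29 µM artemisinin.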 To be noted: P. falciparum 3D7 proliferation; at 28.7 µM (top of the series). A digest of the protocol:
as §1

Assay [22] is described as follows: qHTS profiling for inhibitors of Plasmodium falciparum (DD2) proliferation (AID 743323; call rule not given here). The note with it: lower = more inhibition; at 28.7 µM (top of the series). A digest of the protocol: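 SYBR Green fluorescence (ex 485, em 535 nm) of lysed cultures gives parasite DNA content; wells normalized to artemisinin (0.29 uM) and DMSO controls. Infected red cells: 0.3% parasitemia, 2.5% hematocrit, 72 h, 37 C.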

Assay [23] in a line: qHTS profiling for inhibitors of Plasmodium falciparum (HB3) proliferation (AID 743324; active means well fitted curve in the direction sought with a large enough effect; an effect the other way counts as inactive or inconclusive;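 further: 100% = DMSO vehicle wells and 0% = artemisinin-treated control wells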). The note with it: Plasmodium falciparum HB3 blood-stage proliferation; at 28.7 µM (top of the series). The essentials:
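P. falciparum HB3 grown in erythrocytes (0.3% parasitemia, 2.5% hematocrit final) with compound for 72 h at 37 C, 5% CO2. Parasite DNA detected by SYBR Green after saponin/triton lysis overnight; normalized to 0.29 uM artemisinin and DMSO.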

Where “and” joins values, the source holds several entries; their conditions need not be identical. Equal entries are not always repeated. Inconclusive results are not listed. Calls of active or inactive are those of the source. Unless noted, the call rests on the fitted dose curve.

Peroxisome proliferator-activated receptor delta (Homo sapiens), sequence (Q03181 whole entry, looked up): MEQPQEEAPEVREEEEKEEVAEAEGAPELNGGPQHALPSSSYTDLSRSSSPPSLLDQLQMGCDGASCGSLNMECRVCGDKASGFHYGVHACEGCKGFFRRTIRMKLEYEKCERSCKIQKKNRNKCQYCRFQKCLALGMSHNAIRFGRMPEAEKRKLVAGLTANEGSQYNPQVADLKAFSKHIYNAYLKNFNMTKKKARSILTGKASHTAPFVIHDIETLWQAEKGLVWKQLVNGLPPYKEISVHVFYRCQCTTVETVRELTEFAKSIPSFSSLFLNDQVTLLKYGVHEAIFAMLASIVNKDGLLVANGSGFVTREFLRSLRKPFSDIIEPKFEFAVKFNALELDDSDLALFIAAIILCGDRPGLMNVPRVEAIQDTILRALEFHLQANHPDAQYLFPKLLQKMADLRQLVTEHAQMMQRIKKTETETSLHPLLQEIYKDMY
Peroxisome proliferator-activated receptor gamma (Homo sapiens), sequence (P37231 whole entry, looked up): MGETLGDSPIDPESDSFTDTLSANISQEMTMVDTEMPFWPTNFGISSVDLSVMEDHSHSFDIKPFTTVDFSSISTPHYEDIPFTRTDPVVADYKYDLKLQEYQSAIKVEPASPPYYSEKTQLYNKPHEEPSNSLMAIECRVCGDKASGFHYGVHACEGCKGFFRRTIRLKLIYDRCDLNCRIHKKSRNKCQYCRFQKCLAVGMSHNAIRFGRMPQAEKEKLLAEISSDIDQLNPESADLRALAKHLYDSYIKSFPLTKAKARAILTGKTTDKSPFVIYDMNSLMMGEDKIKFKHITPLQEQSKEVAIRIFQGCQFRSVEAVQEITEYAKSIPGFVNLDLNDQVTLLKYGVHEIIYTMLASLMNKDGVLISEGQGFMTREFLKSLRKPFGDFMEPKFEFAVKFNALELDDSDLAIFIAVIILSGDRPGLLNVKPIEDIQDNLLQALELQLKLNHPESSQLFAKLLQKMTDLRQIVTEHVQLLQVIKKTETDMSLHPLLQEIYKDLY
Glucocorticoid receptor (Homo sapiens), sequence (P04150 whole entry, looked up): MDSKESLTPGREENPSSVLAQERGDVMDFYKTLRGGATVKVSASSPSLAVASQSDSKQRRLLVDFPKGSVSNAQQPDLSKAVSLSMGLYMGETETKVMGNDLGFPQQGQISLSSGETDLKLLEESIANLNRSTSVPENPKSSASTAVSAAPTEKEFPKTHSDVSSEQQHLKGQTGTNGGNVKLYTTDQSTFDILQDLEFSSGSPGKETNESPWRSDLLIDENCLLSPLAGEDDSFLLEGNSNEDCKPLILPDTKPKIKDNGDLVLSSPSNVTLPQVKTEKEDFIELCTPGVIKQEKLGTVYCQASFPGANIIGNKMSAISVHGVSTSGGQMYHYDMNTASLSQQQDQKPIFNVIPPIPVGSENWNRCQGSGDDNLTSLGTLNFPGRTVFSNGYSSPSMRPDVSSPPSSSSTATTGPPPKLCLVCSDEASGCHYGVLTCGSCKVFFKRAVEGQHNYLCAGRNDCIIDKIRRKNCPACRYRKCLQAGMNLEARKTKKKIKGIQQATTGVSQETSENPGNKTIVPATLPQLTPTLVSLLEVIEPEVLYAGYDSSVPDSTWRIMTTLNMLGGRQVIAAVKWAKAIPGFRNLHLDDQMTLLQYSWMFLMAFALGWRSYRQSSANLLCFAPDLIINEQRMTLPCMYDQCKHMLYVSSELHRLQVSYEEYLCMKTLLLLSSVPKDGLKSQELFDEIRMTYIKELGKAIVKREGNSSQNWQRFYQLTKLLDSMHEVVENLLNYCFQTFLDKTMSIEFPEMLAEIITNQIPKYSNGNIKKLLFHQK

Take `c1ccc(Nc2cccc3ccccc23)cc1`: the Potency in assay [1] is 31.6 µM (active); in [3], 31.6 µM (active); in assay [6] it was 39.8 µM (active) and 44.7 µM (active); in assay [8] it was 28.2 µM (active); in assay [9] it was 42.2 µM (active) and 24.3 µM (active). In addition, the Potency entry in assay [2], in assay [5], in [7], in [13], in [14] and in assay [15] was “inactive” in each case. The Potency entry in [16] is “inactive”. For the same molecule, the results for the activation in assay [4], in [10] and in assay [11] were 4.55% (inactive), -0.293% (inactive) and 4.97% (inactive), respectively. In [12], the max response is -0.23% (inactive).
Turning to `O=C1CCc2ccccc2O1`, the Potency entry in assay [5], in [13], in [14], in assay [15] and in assay [16] was “inactive” each time.
In the case of `CCCCCCC(=O)O`, the activation in assay [17] was -0.812% (inactive). Further, the Potency entry in assay [5], in assay [13], in [14], in assay [15] and in assay [16] was “inactive” throughout.
With `CC(=O)OCCC(C)C`, the Potency entry in assay [5], in [13], in assay [14], in assay [15] and in assay [16] was “inactive” throughout.
For the molecule `COc1ccc(OC)cc1`, the Potency entry in [5], in [13], in assay [14], in assay [15] and in assay [16] was “inactive” throughout.
With `CCCCC(CC)CO` (stereo not drawn), in assay [17], the activation is -0.465% (inactive). Further, the Potency entry in [5], in assay [13], in assay [14], in assay [15] and in [16] was “inactive” throughout.
Take `C=CCCCCCCCCC=O`: the Potency result in [5], in [13], in assay [14], in [15] and in assay [16] was “inactive” each time.
`CCCCCC1CCC(=O)O1` (stereo not drawn): the activation in [17] is 0.301% (inactive). The Potency result in assay [5], in assay [13], in assay [14], in assay [15] and in [16] was “inactive” each time.
With `CC(=O)c1ccccn1`, in [17], the activation is -4.62% (inactive). The Potency result in assay [5], in assay [13], in [14], in assay [15] and in [16] was “inactive” throughout.
For `CON=C(C(=O)N[C@@H]1C(=O)N2C(C(=O)O)=C(Cn3ccc(=N)n3CCO)CS[C@H]12)c1csc(N)n1`, the parasite growth, % of DMSO control in assay [18] was determined as 60.9%. In addition, the parasite growth remaining, % of DMSO control (lower = more inhibition) in assay [19] is 93.5%. This molecule returned a parasite growth, % of control (lower = inhibition) in assay [20] of 92%. Also, the Potency entry in assay [13], in assay [14], in [15] and in assay [16] was “inactive” in each case.
Regarding `O=C(Nc1ccccc1)Nc1ccccc1`, the Potency entry in assay [5], in [13], in assay [14], in [15] and in [16] was “inactive” in each case.
`CC(=O)N(O)CCCP(=O)(O)O` gave a remaining parasite growth % (stronger effect = lower value) in [21] of 13.5%. This molecule had an activity, percent of control in assay [22] of 10.8%. This molecule also had a remaining proliferation (% of control), lower = more inhibition in assay [23] of 8.45%. The same molecule came in with a parasite growth, % of DMSO control in assay [18] of 13.6%. For the same molecule, in assay [19], the parasite growth remaining, % of DMSO control (lower = more inhibition) came out at 18.6%. This molecule registered a parasite growth, % of control (lower = inhibition) in [20] of 18.1%. The Potency result in assay [13], in assay [14], in assay [15] and in [16] was “inactive” throughout.
Regarding `CCCCCCCCCCCCCc1ccccc1`, in [17], the activation is -1.99% (inactive). The Potency entry in assay [5], in assay [13], in assay [14], in assay [15] and in assay [16] was “inactive” in each case.
For the molecule `CCCCCCCCCC(C)=O`, the Potency result in [5], in [13], in assay [14], in assay [15] and in [16] was “inactive” throughout.
As to `C=CC(=C)CCC=C(C)C`, the Potency entry in assay [5], in assay [13], in [14], in assay [15] and in assay [16] was “inactive” in each case.
For the molecule `C1CCC2(CCCCO2)OC1`, the Potency entry in assay [5], in [13], in [14], in assay [15] and in [16] was “inactive” each time.

For the origin of these results see PubChem BioAssay (NCATS).
